Compound activity deposited in PubChem BioAssay by National Center for Advancing Translational Sciences (NCATS).
IL-1B inflam inh: qHTS for Inhibitors of Inflammasome Signaling: IL-1-beta AlphaLISA Primary Screen; THP-1 LPS/ATP IL-1B secretion, AlphaLISA, 16 h; stronger effect = lower value; 360,000 tested, 4.7% active; AID 743279, 2014; activity change, % at 57.5 µM; in the data active = activity change below about -50%; inconclusive = mostly about -30% to -49%
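THP-1 cells pretreated 1 hr with compounds (up to 57.5 uM final), then stimulated with LPS (250 ng/mL final) plus ATP (1.25 mM final); secreted IL-1B measured by AlphaLISA after 16 hr, decreased signal indicating inhibition.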
KB-V1 MDR tox: qHTS assay for MDR1-selective chemotherapeutics: Primary screen using the drug-selected MDR subline cells KB-V1; AID 1347076, 2019; 400,000 tested, 3.4% active; KB-V1 MDR cells viability, CellTiter-Glo, 72 h; Potency, µM (titrated, usually from 46.1 µM), usual class: cytotoxic; note: nearly all actives have a fitted effect of over 60% in size
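In this primary screen, KB-V1 cells overexpressing P-gp are incubated with library compounds (lowest to highest concentration) for 72 h at 37 degrees C before a luminescent ATP viability read.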
SW480 rerep: A quantitative high throughput screen for small molecules that induce DNA re-replication in SW480 colon adenocarcinoma cells; SW480 DNA re-replication, Hoechst DNA content imaging, 48 h; Potency, µM (top dose mostly 46.1 µM), hits mostly activators; 340,000 tested, 1.8% active; AID 624297, 2012; note: nearly all actives have a fitted effect of over 55% in size
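Image-based DNA-content assay: after two days of treatment, nuclei were labelled with the DNA dye Hoechst and imaged, and hits were compounds raising the count of nuclei showing high fluorescence intensity.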
MCF10A rereplic: A quantitative high throughput screen for small molecules that induce DNA re-replication in MCF 10a normal breast cells; MCF 10A DNA re-replication, Hoechst nuclear intensity, 48 h; Potency, µM (top dose mostly 46.1 µM), actives largely listed as activators; 350,000 tested, 2.9% active; AID 624296, 2012; note: nearly all actives have a fitted effect of over 50% in size
KB-3-1 cytotox: qHTS assay for MDR1-selective chemotherapeutics: Primary screen using the parental adenocarcinoma cell KB-3-1. KB-3-1 viability, CellTiter-Glo ATP luminescence, 72 h. Potency, µM (top dose mostly 46.1 µM), usual class: cytotoxic. 400,000 tested, 1.4% active. AID 1347075, 2019; note: nearly all actives have a fitted effect of over 60% in size
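Using CellTiter-Glo luminescence, growth of non-resistant KB-3-1 adenocarcinoma cells is assessed 72 h after pin-tool compound addition at 37 °C. Normalized responses across the concentration series yield fitted curves.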
Large screens that a line does not name were inactive. This is a sample that favours compounds with a hit; in the whole collection about 9.9% have one here. Unless noted, calls come from the whole dose curve; as a rule, active = well fitted curve in the direction sought with a large enough effect; inconclusive = small, poorly fitted or top-dose-only effect, or another doubt; inactive = no such curve, though single readings can be large; an effect the other way counts as inactive or inconclusive.

CC(C)(CNc1ccc(C(F)(F)F)cc1[N+](=O)[O-])N1CCOCC1	none
Fc1ccc(NC(=S)Nc2ccccc2OC(F)F)cc1Cl	IL-1B inflam inh inconclusive, KB-V1 MDR tox 16µM, MCF10A rereplic inconclusive, KB-3-1 cytotox inconclusive (no result: SW480 rerep)
Cc1ccc(NC(=O)CN(C)S(=O)(=O)c2cccs2)cc1F	KB-V1 MDR tox 15µM, KB-3-1 cytotox inconclusive
C=CCNc1nc(NCCNC(C)=O)c2sc(-c3ccccc3)cc2n1	none (no result: SW480 rerep, MCF10A rereplic)
COc1ccc(N2CCN(CC(=O)Nc3sccc3C#N)CC2)cc1	KB-V1 MDR tox 16µM, MCF10A rereplic inconclusive
CN(CC(=O)Nc1cccc(F)c1)C(=O)/C=C/c1cn(Cc2ccccc2)nc1-c1cccnc1	none
CCOc1ccccc1NC(=O)Cn1c(=O)n(CCCC(=O)NCCOC)c(=O)c2cc(OC)c(OC)cc21	none (no result: IL-1B inflam inh, SW480 rerep, MCF10A rereplic)
O=CN/N=C/c1c(O)ccc2ccccc12	KB-V1 MDR tox inconclusive, KB-3-1 cytotox 7.3µM
COc1cc(C=C2C(=O)OC(C)(C)OC2=O)ccc1OCC(=O)Nc1ccccc1	none
Cc1cccc(Nc2ncnc(N)n2)c1	none
O=C(COC(=O)/C=C/c1ccc(S(=O)(=O)N2CCc3ccccc32)cc1)NC1CCS(=O)(=O)C1 (centres undefined)	none
CSc1ccccc1-c1nc(-c2ccncc2)no1	KB-V1 MDR tox inconclusive
COc1cccc(CC(=O)OCC(=O)NCCc2ccc(F)cc2)c1	none
O=C(O)CCCN1C(=O)/C(=C\c2ccccc2OCc2ccccc2)SC1=S	MCF10A rereplic inconclusive
CCn1cc(C(=O)NC(C)c2ccccc2)c(=O)c2cc(S(=O)(=O)N3CCc4ccccc4C3)ccc21 (centres undefined)	none (no result: IL-1B inflam inh, SW480 rerep, MCF10A rereplic)
Cc1ccc(-n2c(N)c(C(=O)Nc3c(C)n(C)n(-c4ccccc4)c3=O)c3nc4ccccc4nc32)cc1	KB-V1 MDR tox 23µM, KB-3-1 cytotox inconclusive
Cc1ccc(-c2csc3ncnc(Sc4nnc(CN5CCCCCC5=O)o4)c23)cc1	IL-1B inflam inh -98, SW480 rerep inconclusive, MCF10A rereplic 15µM, KB-3-1 cytotox 12µM
O=C(O)COc1ccccc1/C=C1\SC(=O)N(Cc2ccc(F)cc2)C1=O	MCF10A rereplic 4.6µM
CCC(CC)c1nnc(NC(=O)c2ccc([N+](=O)[O-])cc2)s1	KB-V1 MDR tox 21µM
CC(Oc1ccccc1F)C(=O)Nc1ccc2ccccc2c1 (centres undefined)	KB-V1 MDR tox inconclusive, MCF10A rereplic inconclusive, KB-3-1 cytotox 12µM
CC1CCN(c2c(NCc3ccc(C(=O)N4CCc5ccccc54)cc3)c(=O)c2=O)CC1	SW480 rerep 6.5µM, MCF10A rereplic 3.7µM, KB-3-1 cytotox 1.6µM
Cn1c(=O)c2ncn(CC(=O)N/N=C/c3ccco3)c2n(C)c1=O	none
Oc1ccc(-c2csc(Nc3ccccn3)n2)c(O)c1	MCF10A rereplic inconclusive
COc1ccc(C(=O)/C=C/c2cn(CC(O)CN3CCCCCC3)c3ccccc23)cc1OC (centres undefined)	KB-3-1 cytotox inconclusive (no result: IL-1B inflam inh, SW480 rerep, MCF10A rereplic)
CC1CN(C(=O)c2ccc(-c3cccc(C(F)(F)F)c3)o2)CC(C)O1 (centres undefined)	IL-1B inflam inh -56, KB-V1 MDR tox inconclusive, KB-3-1 cytotox inconclusive
CN(CC(=O)Nc1nc2ccc(F)cc2s1)S(=O)(=O)c1ccc(Cl)cc1	IL-1B inflam inh -58.5, KB-V1 MDR tox inconclusive
O=C(CCCCCNc1nc(=S)[nH]c2ccccc12)NCCc1ccc(Cl)cc1	MCF10A rereplic inconclusive
COc1ccc(NC(=O)CCC2CCCCC2)cc1S(=O)(=O)N1CCCCC1	KB-V1 MDR tox 3.3µM, KB-3-1 cytotox 5.2µM
